# A selection: hits, their analogues and other compounds. The true share with any hit is near 1.3%.
# PREPL inh – inhibitors of human prolyl oligopeptidase-like enzyme PREPL | inhibition, % at 5.96 µM | 0.68% of 320,000 active | Q4J6C6 | recombinant PREPL, fluorescence polarization activity-based probe | AID 2751;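 further: 0% = enzyme with DMSO and 100% = wells lacking enzyme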
# UBC13 polyUb – blocks human UBC13 polyubiquitin chain formation; 0.47% of 330,000 active; TR-FRET; inhibition, % at 20 µM; in the data active means inhibition above about 45%, passing the limit was not always enough
# RAD54 inh – inhibitors of human RAD54 branch migration | Q92698 | RAD54 Holliday junction branch migration, FAM/BHQ fluorescence | inhibition, % at 10.4 µM | 0.14% of 360,000 active | AID 602329;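 active means mean normalized replicate activity at least 40 and at least half of replicates scoring 40 or more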;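 further: 0% = median of neutral control wells and 100% = median of positive control wells; inhibitors cause a drop in the FAM fluorescence signal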
# Target sequence (Q92698 whole entry, looked up): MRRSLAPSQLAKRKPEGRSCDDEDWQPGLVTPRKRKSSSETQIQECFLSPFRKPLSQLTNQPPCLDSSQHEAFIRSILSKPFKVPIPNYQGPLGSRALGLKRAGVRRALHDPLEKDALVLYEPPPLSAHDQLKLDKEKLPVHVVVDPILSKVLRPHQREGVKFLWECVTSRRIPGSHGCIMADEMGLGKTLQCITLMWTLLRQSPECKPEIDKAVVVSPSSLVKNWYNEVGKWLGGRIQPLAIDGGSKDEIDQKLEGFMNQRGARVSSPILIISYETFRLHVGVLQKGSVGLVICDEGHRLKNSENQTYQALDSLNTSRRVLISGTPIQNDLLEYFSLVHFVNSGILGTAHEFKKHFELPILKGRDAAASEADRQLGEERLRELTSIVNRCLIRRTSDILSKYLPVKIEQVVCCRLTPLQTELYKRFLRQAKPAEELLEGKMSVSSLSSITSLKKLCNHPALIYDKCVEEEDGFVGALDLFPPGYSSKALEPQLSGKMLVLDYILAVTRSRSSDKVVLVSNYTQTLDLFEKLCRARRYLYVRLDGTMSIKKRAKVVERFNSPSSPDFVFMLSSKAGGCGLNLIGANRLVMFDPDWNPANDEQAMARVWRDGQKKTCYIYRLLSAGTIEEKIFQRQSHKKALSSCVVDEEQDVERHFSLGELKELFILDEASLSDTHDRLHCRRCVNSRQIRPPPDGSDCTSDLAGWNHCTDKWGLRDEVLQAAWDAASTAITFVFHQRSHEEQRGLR
# RAD52 inh – inhibitors of human RAD52 DNA annealing. P43351. AID 651710. 0.46% of 360,000 active. inhibition, % at 18.7 µM. recombinant RAD52 DNA annealing, FRET fluorescence;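 active means every replicate showing at least 50% inhibition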
# MIN6 prolif – inducers of beta-cell replication in MIN6 cells; 0.29% of 330,000 active; AID 2380; MIN6 cells proliferation, ATPlite luminescence, 48 h; cells starved in 0.2% serum; 100% = growth in 10% serum; proliferation, % at 10 µM;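 active means compounds whose signal lies at least 3.5 SD above the mean of all wells on their plate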;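 further: 0% = DMSO-treated cells in low-serum medium and 100% = 10% serum control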
# FID counter – counter-screen for HCV NS3 helicase inhibitors: DNA intercalator displacement | AID 1845 | DNA fluorescent intercalator displacement, fluorescence | 0.17% of 290,000 active | inhibition, % at 7.9 µM; in the data active means inhibition above about 37%;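 further: 0% = vehicle and 100% = reference compound; higher means more ethidium bromide displaced from hairpin DNA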
# PREPL inh cf – human PREPL inhibition, confirmation. 67% of 2,000 active. recombinant PREPL, fluorescence polarization activity probe. shares compounds with PREPL inh. inhibition, % at 5.96 µM;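 further: 0% = protein with DMSO and 100% = wells lacking protein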
# Casp3 UBC13 ctr – inhibits human caspase-3 in UBC13 counter-screen; shares compounds with UBC13 polyUb; Recombinant caspase-3, Caspase-Glo 3/7 luminescence, 60 min; inhibition, % at 20 µM; 4% of 1,400 active; AID 488856;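 active means mean inhibition across replicates above about 26%, limit read from the data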;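 further: plate controls were DMSO with caspase-3 for no effect and DMSO wells lacking enzyme for full effect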
# UBC13 confirm – human UBC13 polyubiquitin inhibition, confirmed. shares compounds with UBC13 polyUb. UBC13 polyubiquitination, TR-FRET, biochemical. inhibition, % at 10 µM. 68% of 1,400 active; in the data active means inhibition above about 45%
# The depositor's hits bear a star; nt = no result shown. Unless noted, no stated cut-off is given here; in the data, active means inhibition above about 43%; inactive means the rest.
SMILES,PREPL inh,UBC13 polyUb,RAD54 inh,RAD52 inh,MIN6 prolif,FID counter,PREPL inh cf,Casp3 UBC13 ctr,UBC13 confirm
Cc1ccc(S(=O)(=O)N2[C@@H]3CNC[C@H]2C3c2ccc(-c3cccc(F)c3)cc2)cc1 (stereo not given in full),nt,nt,nt,37,nt,nt,nt,nt,nt
CN(C)CCCNc1cc(C(C)(C)C)nc2c(-c3ccc(Cl)cc3)cnn12,52*,89*,9,29,-6,24,49*,-1,95*
CCN1CCN(c2nc3c(c(=O)[nH]c(=O)n3C)n2CCSc2nc3ccccc3s2)CC1,40,1,-1,-9,1,-3,nt,nt,nt
CCOc1nc(NCCN2CCOCC2)nc(Nc2ccc([N+](=O)[O-])cc2)n1,38,-6,nt,7,-2,1,nt,nt,nt
O=C(C[C@@H]1C=C[C@H](NC(=O)C2CCC2)[C@H](CO)O1)NCCCN1CCOCC1,nt,nt,-1,-8,nt,nt,nt,nt,nt
COc1ccc2c(c1)[nH]c1c(N3CCN(Cc4ccc5c(c4)OCO5)CC3)ncnc12,67*,-1,31,nt,-6,15,64*,nt,nt
CN1CCc2c(sc3c2C(=O)NC(c2cn(Cc4ccccc4)c4ccccc24)N3)C1 (stereo not given),55*,51*,10,nt,-6,-3,61*,-2,64*
COc1cc2[nH]c3c(N4CCN(c5ccc(Cl)cc5)CC4)ncnc3c2cc1OC,95*,51*,6,nt,-4,1,75*,2,33
COc1cccc(NC(=O)N(C)C[C@@H]2Oc3ncc(C#Cc4ccc(F)cc4)cc3C(=O)N([C@H](C)CO)C[C@H]2C)c1,nt,nt,-16,-14,nt,nt,nt,nt,nt
CCC(=O)Nc1ccc2c(c1)OC[C@H](C)N(C(=O)C1CC1)C[C@H](C)[C@@H](OC)CN(C)C2=O,nt,nt,-17,-14,nt,nt,nt,nt,nt
COc1cccc(S(=O)(=O)N2CC3(CN[C@@H](CO)c4c3c3ccc(OC)cc3n4C)C2)c1,nt,nt,nt,1,nt,nt,nt,nt,nt
O=C(CN1CCOCC1)NNc1c2ccccc2nc2ccccc12,1,-40,nt,15,0,14,nt,nt,nt
CC[C@@H](C)[C@@H]1CN([C@@H](C)CN2CCC[C@H]2CN2C(N)=NC[C@@H]2Cc2ccccc2)C(=N)N1CCCC1CCCC1,44*,71*,29,34,-4,nt,50*,-2,73*
CO[C@H]1CN(C)C(=O)c2cc(NS(=O)(=O)c3cccc(F)c3)ccc2OC[C@H](C)NC[C@@H]1C,nt,nt,-3,-3,nt,nt,nt,nt,nt
CCCCN1C(=N)N([C@@H](CN2CCC[C@H]2CN2C(N)=NC[C@@H]2Cc2ccccc2)C(C)C)C[C@H]1Cc1ccccc1,65*,47*,2,17,0,nt,59*,0,39
CCCN1CCc2c(sc(NC(=O)c3ccc(S(=O)(=O)N(C)c4ccccc4)cc3)c2C(N)=O)C1,6,-20,-1,-26,-4,-3,nt,nt,nt
CCC[C@@H](CN1CCC[C@H]1CN1C(N)=NC[C@H]1C(C)C)N1C[C@@H](Cc2ccccc2)N(CCCC2CCCC2)C1=N,57*,65*,28,41,-1,nt,55*,-3,47*
COCCNC(=O)C[C@H]1CC[C@H]2[C@H](COc3ccc(NC(=O)Cc4ccccc4)cc3C(=O)N2C)O1,nt,nt,2,-4,nt,nt,nt,nt,nt
Cc1ccc(S(=O)(=O)Nc2ccc3c(c2)C(=O)N([C@H](C)CO)C[C@H](C)[C@H](CN(C)S(=O)(=O)c2cn(C)cn2)OCCCC[C@@H](C)O3)cc1,nt,nt,4,-8,nt,nt,nt,nt,nt
Cc1ccc(S(=O)(=O)NCC[C@@H]2CC[C@H](NC(=O)Nc3cccc(F)c3)[C@@H](CO)O2)cc1,nt,nt,7,-5,nt,nt,nt,nt,nt
CC(C)C[C@@H]1CN=C(N)N1C[C@@H]1CCCN1C[C@@H](C(C)C)N1C[C@@H](Cc2ccccc2)N(CCCC2CCCC2)C1=N,60*,78*,25,37,-2,nt,51*,-4,76*
CCCCN1C(=N)N([C@@H](CCC)CN2CCC[C@H]2CN2C(N)=NC[C@H]2CC(C)C)C[C@H]1Cc1ccccc1,48*,51*,11,18,-1,nt,49*,2,38
CCCCCCCCCCC[N+](C)(C)CC/C=C1/c2ccccc2Sc2ccc(Cl)cc21,45*,106*,17,nt,-5,15,35,3,118*
COc1ccc(Nc2nc(N3CCCC3)c3ccccc3n2)cc1,77*,51*,nt,nt,-4,15,62*,-2,49*
NCCCC[C@@H]1NC(=O)c2cc([N+](=O)[O-])cc(I)c2SC[C@@H](C(N)=O)NC(=O)[C@H](Cc2ccc(O)cc2)NC1=O,54*,59*,-1,nt,-4,7,49*,0,81*
SMILES,PREPL inh,UBC13 polyUb,RAD54 inh,RAD52 inh,MIN6 prolif,FID counter,PREPL inh cf,Casp3 UBC13 ctr,UBC13 confirm
O=C(NCCCn1ccnc1)C1CCN(S(=O)(=O)c2cc([N+](=O)[O-])ccc2Cl)CC1,47*,82*,nt,27,-2,nt,41,-1,64*
CC[C@@H](C)[C@@H]1CN([C@@H](CN2CCC[C@H]2CN2C(N)=NC[C@H]2C(C)C)C(C)C)C(=N)N1CCc1ccc(Cl)c(Cl)c1,60*,75*,25,nt,-3,nt,50*,-2,61*
CN(C)c1ccc(-c2sc(Nc3ccccc3)n[n+]2-c2ccc(F)cc2)cc1,10,-15,-15,-409,-9,-13,nt,nt,nt
COc1ccc(NC(=O)N2CCCCN3[C@H](CO)[C@@H](c4ccc(C#Cc5ccccn5)cc4)[C@@H]3C2)cc1,nt,nt,10,15,nt,nt,nt,nt,nt
CC[C@@H](C)[C@@H]1CN([C@@H](C)CN2CCC[C@H]2CN2C(N)=NC[C@@H]2Cc2ccccc2)C(=N)N1CCc1ccc(Cl)c(Cl)c1,52*,76*,24,nt,-4,nt,41,2,70*
C#CCOCCOCCOCCNc1nc(N2CCN(C(=O)[C@H](CCCN=C(N)N)n3cc(C(N)[C@H](C)CC)nn3)CC2)nc(N2CCN(C(=O)[C@H](CCCN=C(N)N)n3cc(C(N)[C@@H](C)CC)nn3)CC2)n1 (stereo not given in full),44*,74*,-1,nt,-3,nt,33,-1,56*
